Source: PMC4552634, “A New Set of Chemical Starting Points with Plasmodium falciparum Transmission-Blocking Potential for Antimalarial Drug Discovery” (PLoS ONE, 2015)
Screen size: about 13,000 compounds; about 3,200 (25%) showed an effect of 50% or more. The list shows a part of the results.

Each compound was assayed on P. falciparum stage V gametocytes. Conditions: 48 h, 5 µM; inhibitor.
Design: BacTiter-Glo ATP luminescence viability of purified stage V gametocytes in 384-well plates, per cent inhibition versus DMSO

| Compound | % Inhibition [%] |
| --- | --- |
| O=C(Nc1c(F)cccc1F)c1cccc(-c2nn3ccccc3c2-c2ccnc(Nc3cccc(-c4cnco4)c3)n2)c1 [TCMDC-135743] | -41.11 |
| Nc1nccc2ccc(-c3ccsc3)cc12 [TCMDC-133431] | 53.31 |
| CC(Cc1ccc(CNC(=O)NCc2ccc(CC(C)NCCc3cccc(Cl)c3)cc2)cc1)NCCc1cccc(Cl)c1 (centres unmarked) [TCMDC-139648] | 111.4 |
| CCOc1ccc2nc(C)cc(NN=Cc3cccc(C)n3)c2c1 [TCMDC-142050] | 48.92 |
| CC(C)(C)OC(=O)NCC(=O)N(Cc1ccccc1)Cc1ccccc1 [TCMDC-131954] | 1.715 |
| O=C(NCc1ccc(F)cc1)c1cc(Br)cc(N2CCN(c3ccncc3)CC2)c1 [TCMDC-135150] | 12 |
| COc1c(C2CCN(CCCCNC(=O)c3ccc(-c4ccc(Cl)cc4)c(OCC(N)=O)c3)CC2)ccc2c1CCCC2 [TCMDC-134373] | 13.03 |
| CC(C)c1ccc(CN2CCCCC(NC(=O)c3cc(-c4cccc(F)c4)cs3)C2)cc1 (centres unmarked) [TCMDC-134463] | -60.78 |
| N=C1c2ccccc2CN1CC(=O)c1ccc(Cl)c(Cl)c1 [TCMDC-123783] | -26.95 |
| C=CCN1CCC(N(Cc2cccc(Oc3ccccc3)c2)C(=O)C(c2ccccc2)c2ccccc2)CC1 [TCMDC-139601] | 20.39 |
| CCN(CC)CCCC(C)Nc1c2cc(OC)ccc2nc2cc(Cl)c([N+](=O)[O-])cc12 (centres unmarked) [TCMDC-138329] | -1.262 |
| Cc1cc(=O)c(-c2ccc(Oc3cccc(OC(F)(F)F)c3)cc2)c(C)[nH]1 [TCMDC-137266] | 80.76 |
| Cc1cccc(Nc2nccc(Nc3cccc(C(=O)NCCN4CCOCC4)c3)n2)c1 [TCMDC-124774] | -4.453 |
| CN(C)c1ccc(-c2csc(C(=O)NCC3CCN(CC4CCCCC4)C3)c2)cc1.O=C(O)C(F)(F)F (stereo not drawn) [TCMDC-134424] | 97.4 |
| Cc1cc(N2CCN(C)CC2)nc2ccc(NC(=O)Cc3cccc(C(F)(F)F)c3)cc12 [TCMDC-123590] | 92.11 |
| CC(C)CCN(Cc1cncn1Cc1ccccc1F)C(=O)c1cncc(-c2ccccc2)c1 [TCMDC-132470] | 20.84 |
| Cc1ccccc1C1CCN(C2CCC(NC(=O)/C=C/c3cccc(Cl)c3)CC2)CC1 (stereo not drawn) [TCMDC-133508] | -91.25 |
| COc1c(I)cc(Cc2cnc(N)nc2N)cc1I [TCMDC-138050] | -8.492 |
| CCn1c(CN2CCC(C)CC2)nc2cc(NC(=O)c3cccs3)ccc21 [TCMDC-124730] | -26.92 |
| COc1ccc(C(C(=O)NC2CCN(C[C@H](O)c3ccnc4ccc(OC)cc34)CC2)N2CCc3ccccc3C2)cc1 (some centres unmarked) [TCMDC-140986] | 7.291 |
| CC(C)N1CCC(N(Cc2ccc(-c3ccc(C(F)(F)F)cc3)cc2)C(=O)CCCn2c(CCc3cccc(F)c3F)nc(=O)c3ccccc32)CC1 [TCMDC-141316] | 88.07 |
| NC1=NC(CCc2ccccc2)N(c2ccccc2)C(N)=N1 (centres unmarked) [TCMDC-131292] | 10.89 |

| Compound | % Inhibition [%] |
| --- | --- |
| O=C(NC1CCCCC1)C(c1cccs1)N(CCc1ccccc1)C(=O)c1ccco1 (stereo not drawn) [TCMDC-123798] | -17.48 |
| CC(CN1CCN(C)CC1)C(=O)Nc1ccc(-c2csc(-c3nc4ccccc4[nH]3)c2)cc1 (centres unmarked) [TCMDC-132391] | 31.65 |
| COc1cccc(CNC[C@@H](O)[C@H](Cc2ccccc2)NC(=O)c2cc(N3CCCC3=O)c3[nH]cc(C(C)C)c3c2)c1 [TCMDC-132584] | -12.1 |
| Cc1[nH]c(C)c(-c2ccc(Oc3ccc(Cl)cc3)c(Cl)c2)c(=O)c1Br [TCMDC-137409] | 21.95 |
| O=C(CCCCCNC(=O)c1ccc(O)c(-c2ccc(Cl)c(Cl)c2)c1)NCc1cccc2ccccc12 [TCMDC-140875] | 8.372 |
| CC1(CCCCN2CCC(Cc3ccccc3)CC2)C(=O)Nc2ccccc21 (centres unmarked) [TCMDC-140796] | 0.5554 |
| N#Cc1ccc2c(c1)CCN(CCC1CCC(NC(=O)/C=C/c3cccc4cc[nH]c34)CC1)CC2 (centres unmarked) [TCMDC-139671] | -14.99 |
| COC(=O)c1cc(C(O)CNC(C)CCCc2ccccc2)ccc1O (stereo not drawn) [TCMDC-131241] | -5.82 |
| O=C(O)C(F)(F)F.c1ccc(CCNCc2ccc(-c3cccc(-c4nc5ccccc5[nH]4)c3)cc2)nc1 [TCMDC-132537] | 93.06 |
| CCc1ccnc2c(N3CCCC3=O)cc(C(=O)N[C@@H](Cc3ccccc3)[C@H](O)CNC3CCOCC3)cc12 [TCMDC-135882] | -3.363 |
| COc1ccc2nccc([C@@H](O)CN3CCC(NC(=O)C(c4cc5ccccc5s4)N4CCN(c5ccccc5OC)CC4)CC3)c2c1 (stereo partly drawn) [TCMDC-140998] | -1.294 |
| O=C(Nc1ccc(Cl)cc1)Nc1cccc(-c2ccc(-c3nc4ccc(F)cc4[nH]3)cc2)c1 [TCMDC-133183] | 78.47 |
| CC(C)CNCc1ccc(-c2ccc(CN(C(=O)NCCc3ccccc3)C3CCN(Cc4ccccc4)CC3)cc2)cc1 [TCMDC-140623] | 92.24 |
| O=C(/C=C/c1ccc(Cl)c(Cl)c1)NCC1CCC(CN2CCC(c3c[nH]c4ccccc34)CC2)CC1 (stereo not drawn) [TCMDC-139484] | 1.039 |
| Cc1ccc(NC(=O)c2cnc(N3CCN(c4ccncc4)CC3)c(Cl)c2)cc1 [TCMDC-134603] | 7.543 |
| Cc1ccc(C)c(S(=O)(=O)NCC2CCN(Cc3ccc(O)cc3)CC2)c1 [TCMDC-141802] | 45.59 |
| CCOc1ccc(Br)cc1/C=C/C(=O)Nc1ccc2c(c1)CN(C)CCC2 [TCMDC-133944] | 3.1 |
| CC(CN1CCN(C)CC1)C(=O)Nc1cccc(-c2ccc(-c3nc4ccc(C(F)(F)F)cc4[nH]3)cc2)c1 (centres unmarked) [TCMDC-137152] | 80.48 |
| c1csc(-c2nc(N3CCCC3)ncc2-c2ccsc2)n1 [TCMDC-125373] | 23.84 |
| COc1cc(CNC[C@@H](O)[C@H](Cc2ccccc2)NC(=O)c2cc(C3CCCC3)cc(N3CCCCS3(=O)=O)c2)cc(OC)c1 [TCMDC-134561] | 14.07 |
| CCNc1cc(C(=O)N[C@@H](Cc2ccccc2)[C@H](O)CNCc2ccc3c(c2)OCCO3)cc(N2CCCCS2(=O)=O)c1 [TCMDC-135189] | -0.5627 |
| O=S(=O)(Nc1cc2c(cc1OCCCN1CCCCC1)CCNCC2)c1ccc(-c2ccc(Cl)cc2)cc1 [TCMDC-141753] | 106.2 |

| Compound | % Inhibition [%] |
| --- | --- |
| CCCc1ccc(Cc2cnc3nc(N)nc(N)c3c2C)cc1 [TCMDC-138046] | 5.48 |
| COc1ccc(/C=C/C(=O)NCCCCCN2CCC(c3c[nH]c4ccccc34)CC2)cc1O [TCMDC-139754] | -52.52 |
| CCOc1ccccc1CON1C(N)=NC(N)=NC1(C)C [TCMDC-131583] | 17.24 |
| CCCCCOc1ccc(C(O)C(CCC(CN2CCCCCC2)C(O)c2ccc(OCCCCC)cc2)CN2CCCCCC2)cc1 (centres unmarked) [TCMDC-124174] | 105.7 |
| COc1cccc(NC(=O)c2nc(N3CCN(c4ccncc4)CC3)ccc2Cl)c1 [TCMDC-135104] | 27.68 |
| O=c1cc(NCCCNCc2cc(F)cc(C(F)(F)F)c2)[nH]c2ccccc12 [TCMDC-139726] | 25.21 |
| Cc1nc(-c2cccc(Nc3ccnc4cc(-c5nccs5)ccc34)c2)no1 [TCMDC-138334] | 113.3 |
| COc1ccc(O)cc1Cc1cnc2nc(N)nc(N)c2c1C [TCMDC-137498] | -65.52 |
| O=C(Nc1ccc(OC2CCN(Cc3ccsc3)C2)c(Cl)c1)c1ccc2ncccc2c1 (centres unmarked) [TCMDC-133951] | -25.76 |
| O=c1ccccn1CCCC1CCCCN1 (stereo not drawn) [TCMDC-140731] | 9.489 |
| CCc1ccc(CN2CCC(CNC(=O)c3cc(-c4cccc(C(F)(F)F)c4)cs3)C2)cc1 (stereo not drawn) [TCMDC-134430] | 102.1 |
| O=C(Cc1ccccc1)NC(c1ccccc1)c1ccc2cccnc2c1O (centres unmarked) [TCMDC-124383] | 92.16 |
| CNCc1ccc(-c2ccc3ccnc(N)c3c2)cc1 [TCMDC-136789] | 95.61 |
| CC(=O)Oc1c(C2CCN(CCCCNC(=O)c3ccc(NC(=O)c4ccc(Cl)cc4)cc3)CC2)ccc2c1CCCC2 [TCMDC-138649] | 92.78 |
| COc1ccc2nccc([C@@H](O)CN3CCC(NCc4cc5sccc5nc4C(F)(F)F)CC3)c2c1 [TCMDC-141152] | 4.239 |
| COc1ccc(C2CC(=O)C3=C(C2)NC(C)=C(C(=O)OC2CCCC2)C3c2cccc(O)c2)cc1 (centres unmarked) [TCMDC-125631] | 10.18 |
| CCn1c(-c2nonc2N)nc2c(-c3cccc(NC(=O)Nc4cccc(Cl)c4)c3)ncc(OCCCN)c21 [TCMDC-136193] | 104.3 |
| O=C(NCCCN1CCN(c2cccc(Cl)c2)CC1)c1ccc(-c2nc3cc(Cl)c(Cl)cc3[nH]2)c(F)c1 [TCMDC-140084] | -21.33 |
| CCN1CCN(c2cc(C)c3cc(NC(=O)c4ccc(OC)c([N+](=O)[O-])c4)ccc3n2)CC1 [TCMDC-123599] | 3.112 |
| CC(C)c1ccc(NC(=O)c2ccc(C(=O)NC3CCN(CC4CCCCC4)C3)cc2)cc1 (centres unmarked) [TCMDC-136743] | -27.55 |
| COc1cc(Cc2cnc(N)nc2N)cc(OC)c1OCCCCC(=O)O [TCMDC-137352] | 14.26 |
